Experimental data taken from PubChem BioAssay (NCI).
Compounds without any hit were thinned out: in the full panel of roughly 83,000, 20% have a hit.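 Growth was measured after 48 h exposure to one concentration of compound in 96-well plates. Values under 10 count as active.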 Activity calls are given as the source filed them.

Tests used:
Experiment in all cases: NCI-60 one-dose screen, 48 h (100 = growth as untreated, 0 = no growth, -100 = all killed)
Settings in all cases: 10 µM
SR leukemia = test system: SR leukemia
RPMI-8226 leukemia = test system: RPMI-8226 leukemia
OVCAR-8 ovarian = test system: OVCAR-8 ovarian
OVCAR-5 ovarian = test system: OVCAR-5 ovarian
OVCAR-4 ovarian = test system: OVCAR-4 ovarian
SK-OV-3 ovarian = test system: SK-OV-3 ovarian
IGROV1 ovarian = test system: IGROV1 ovarian
OVCAR-3 ovarian = test system: OVCAR-3 ovarian
HS 578T breast = test system: HS 578T breast
NCI/ADR-RES ovarian = test system: NCI/ADR-RES ovarian
T-47D breast = test system: T-47D breast
MDA-MB-435 melanoma = test system: MDA-MB-435 melanoma
SW-620 colon = test system: SW-620 colon
MCF7 breast = test system: MCF7 breast
HCT-116 colon = test system: HCT-116 colon
HCC-2998 colon = test system: HCC-2998 colon
KM12 colon = test system: KM12 colon
BT-549 breast = test system: BT-549 breast

Measured: growth

CC(CN(C)C)Oc1ccccc1NC1=C(Cl)C(=O)C(Nc2ccccc2OC(C)CN(C)C)=C(Cl)C1=O (centres undefined)
active: SR leukemia -9.43% | RPMI-8226 leukemia -34.5% | OVCAR-8 ovarian -85.3% | OVCAR-5 ovarian -72.2% | OVCAR-4 ovarian -97.6% | IGROV1 ovarian -76.4% | OVCAR-3 ovarian -96.2% | HS 578T breast 3.54% | NCI/ADR-RES ovarian -24.5% | T-47D breast -42% | MDA-MB-435 melanoma -71% | SW-620 colon -66.5% | MCF7 breast -47% | HCT-116 colon -70.3% | HCC-2998 colon -87.4% | KM12 colon -1.19%
inactive: SK-OV-3 ovarian 58.9%

CCCCCCCCCCOC(c1ccccc1)c1ccccc1
inactive: SR leukemia 93.7% | RPMI-8226 leukemia 96% | OVCAR-8 ovarian 103% | OVCAR-5 ovarian 88.7% | OVCAR-4 ovarian 99.8% | SK-OV-3 ovarian 96.6% | IGROV1 ovarian 73.7% | OVCAR-3 ovarian 99.5% | HS 578T breast 99.7% | NCI/ADR-RES ovarian 86.1% | T-47D breast 77.1% | MDA-MB-435 melanoma 99% | MCF7 breast 91.1% | HCT-116 colon 58.6% | HCC-2998 colon 99% | KM12 colon 89.1%

CCOC(=O)c1cc(C(=O)c2cc(OC)cc(OC)c2)n2nc(C)ccc12
active: SK-OV-3 ovarian 6.35% | OVCAR-3 ovarian 1.01% | MDA-MB-435 melanoma -16.2%
inactive: SR leukemia 18.4% | RPMI-8226 leukemia 12.2% | OVCAR-8 ovarian 29.7% | OVCAR-5 ovarian 59.6% | OVCAR-4 ovarian 56.6% | IGROV1 ovarian 44.8% | HS 578T breast 36.4% | T-47D breast 43.9% | BT-549 breast 48.7% | SW-620 colon 17.8% | MCF7 breast 20.8% | HCT-116 colon 25.2% | HCC-2998 colon 54.1% | KM12 colon 29.4%

NC1=NC(c2ccc(Cl)cc2)C2=C(N1)/C(=C/c1ccc(Cl)cc1)CCC2 (centres undefined)
inactive: SR leukemia 20.8% | OVCAR-8 ovarian 41.2% | OVCAR-5 ovarian 112% | OVCAR-4 ovarian 76.1% | SK-OV-3 ovarian 80.6% | IGROV1 ovarian 85.2% | OVCAR-3 ovarian 39.1% | HS 578T breast 100% | T-47D breast 102% | BT-549 breast 79% | SW-620 colon 18.9% | MCF7 breast 33.2%
active: RPMI-8226 leukemia -12.4% | MDA-MB-435 melanoma -0.458% | HCT-116 colon -72.1% | HCC-2998 colon -31.1% | KM12 colon 2.3%

CN(C)CCOc1ccccc1NC1=C(Cl)C(=O)C(Nc2ccccc2OCCN(C)C)=C(Cl)C1=O
active: OVCAR-4 ovarian -99% | OVCAR-3 ovarian -96% | T-47D breast -37.6% | MCF7 breast -53.9% | HCT-116 colon -75.3%
inactive: SR leukemia 19% | RPMI-8226 leukemia 82.7% | OVCAR-8 ovarian 26.6% | OVCAR-5 ovarian 109% | SK-OV-3 ovarian 119% | IGROV1 ovarian 10.5% | HS 578T breast 98.4% | NCI/ADR-RES ovarian 92.8% | MDA-MB-435 melanoma 86.4% | HCC-2998 colon 101% | KM12 colon 93.6%

CC[C@@H](C(=O)[C@H](C)[C@H](O)[C@@H](C)[C@H]1O[C@H]([C@@H](CC)C(=O)O)CC[C@H]1C)C1O[C@]2(C=C[C@@H](O)[C@]3(CC[C@@](C)([C@H]4CC[C@](O)(CC)[C@H](C)O4)O3)O2)[C@H](C)C[C@@H]1C (some centres undefined)
inactive: SR leukemia 22.5% | OVCAR-8 ovarian 49.1% | OVCAR-5 ovarian 41.9% | OVCAR-4 ovarian 43.4% | SK-OV-3 ovarian 42.5% | IGROV1 ovarian 41.1% | OVCAR-3 ovarian 25.8% | HS 578T breast 21.9% | T-47D breast 25.5% | SW-620 colon 24% | HCT-116 colon 22.2% | KM12 colon 24.5%
active: RPMI-8226 leukemia -7% | BT-549 breast 6.06% | MDA-MB-435 melanoma -16.3% | MCF7 breast 3.7% | HCC-2998 colon 8.29%

Cc1ccc(NCCNCC(C)(C)O)c2c(=O)c3ccc(Cl)cc3sc12
active: SR leukemia -31.2% | RPMI-8226 leukemia -12.9% | OVCAR-3 ovarian -13.4% | MDA-MB-435 melanoma -84.5% | SW-620 colon -80.1% | MCF7 breast -73.2% | HCT-116 colon -61.6% | KM12 colon 8.21%
inactive: OVCAR-8 ovarian 32.2% | OVCAR-5 ovarian 59.9% | OVCAR-4 ovarian 62.5% | SK-OV-3 ovarian 79.1% | IGROV1 ovarian 29.8% | HS 578T breast 50.4% | NCI/ADR-RES ovarian 45.9% | T-47D breast 27.4%

O=C1/C(=C/c2ccc([N+](=O)[O-])s2)Oc2cc(Cl)ccc21
inactive: OVCAR-5 ovarian 53% | SK-OV-3 ovarian 88.8% | T-47D breast 11.2%
active: SR leukemia 8.31% | RPMI-8226 leukemia -14.7% | OVCAR-8 ovarian -25.5% | OVCAR-4 ovarian 3.28% | IGROV1 ovarian -60.9% | OVCAR-3 ovarian -76.8% | HS 578T breast 1.22% | BT-549 breast -55% | MDA-MB-435 melanoma -25.7% | SW-620 colon -40.9% | MCF7 breast 4.42% | HCT-116 colon -17.8% | HCC-2998 colon 2.91%

Cc1ccc(-n2nnnc2N)c(C)c1
inactive: SR leukemia 112% | RPMI-8226 leukemia 109% | OVCAR-8 ovarian 108% | OVCAR-5 ovarian 107% | OVCAR-4 ovarian 99% | SK-OV-3 ovarian 113% | IGROV1 ovarian 123% | OVCAR-3 ovarian 113% | HS 578T breast 99% | NCI/ADR-RES ovarian 105% | T-47D breast 112% | MDA-MB-435 melanoma 102% | SW-620 colon 96% | MCF7 breast 95.9% | HCT-116 colon 98.7% | KM12 colon 108%

C1CN(CC2CCC(CN3CCOCC3)O2)CCO1 (centres undefined)
inactive: SR leukemia 61.7% | RPMI-8226 leukemia 92.3% | OVCAR-8 ovarian 104% | OVCAR-5 ovarian 109% | OVCAR-4 ovarian 107% | SK-OV-3 ovarian 90.2% | IGROV1 ovarian 108% | OVCAR-3 ovarian 112% | HS 578T breast 104% | NCI/ADR-RES ovarian 101% | T-47D breast 81.5% | MDA-MB-435 melanoma 104% | MCF7 breast 53.2% | HCT-116 colon 89% | HCC-2998 colon 102% | KM12 colon 105%

CC(CN(C)C)Oc1ccc(OC(C)CN(C)C)c2c1C(=O)c1ccccc1C2=O (centres undefined)
inactive: SR leukemia 20.7% | RPMI-8226 leukemia 41.4% | OVCAR-8 ovarian 30.1% | OVCAR-5 ovarian 63.6% | OVCAR-4 ovarian 72% | SK-OV-3 ovarian 45.1% | IGROV1 ovarian 37.3% | OVCAR-3 ovarian 55% | HS 578T breast 70% | NCI/ADR-RES ovarian 94.5% | T-47D breast 77.7% | MDA-MB-435 melanoma 46.1% | MCF7 breast 16.1% | HCT-116 colon 14.2% | HCC-2998 colon 57.4% | KM12 colon 51.1%

O=C1c2ccccc2C(=O)c2c1ccc(C(Br)Br)c2Cl
inactive: OVCAR-8 ovarian 17.1% | OVCAR-5 ovarian 104% | OVCAR-4 ovarian 35.5% | SK-OV-3 ovarian 93.4% | HS 578T breast 85.6% | NCI/ADR-RES ovarian 64.6% | T-47D breast 22.7% | MDA-MB-435 melanoma 60% | HCC-2998 colon 87.4% | KM12 colon 47.5%
active: SR leukemia -51.2% | RPMI-8226 leukemia -15.5% | IGROV1 ovarian -43.2% | OVCAR-3 ovarian -13.8% | SW-620 colon -23.4% | MCF7 breast 2.06% | HCT-116 colon -62.7%

CN(C)CCCOc1ccc(NC2=C(Cl)C(=O)C(Nc3ccc(OCCCN(C)C)cc3)=C(Cl)C2=O)cc1
active: SR leukemia -1.57% | RPMI-8226 leukemia -44.1% | OVCAR-8 ovarian -68.3% | OVCAR-5 ovarian -60.6% | OVCAR-4 ovarian -98.9% | IGROV1 ovarian -68.2% | OVCAR-3 ovarian -98.3% | HS 578T breast -0.291% | NCI/ADR-RES ovarian 8.96% | T-47D breast -39.3% | MDA-MB-435 melanoma -89% | SW-620 colon -58.4% | MCF7 breast -49.4% | HCT-116 colon -86.9% | HCC-2998 colon -90.6% | KM12 colon -63%
inactive: SK-OV-3 ovarian 24.4%

CCCC1(CN2c3ccccc3Sc3ccc(Cl)cc32)CCN(CC)C1 (centres undefined)
active: SR leukemia -50.1% | RPMI-8226 leukemia -43.2% | OVCAR-8 ovarian -41.2% | OVCAR-5 ovarian 8.89% | IGROV1 ovarian -42.7% | OVCAR-3 ovarian 2.48% | HS 578T breast -22.8% | MDA-MB-435 melanoma -94.7% | SW-620 colon -94.7% | MCF7 breast -93.7% | HCT-116 colon -100% | HCC-2998 colon -49.5% | KM12 colon -44.5%
inactive: OVCAR-4 ovarian 28.3% | SK-OV-3 ovarian 21.7% | NCI/ADR-RES ovarian 31.4%

CCOS(=O)(=O)c1c(C(C)C)cc(C(C)C)cc1C(C)C
inactive: SR leukemia 85.1% | RPMI-8226 leukemia 119% | OVCAR-8 ovarian 103% | OVCAR-5 ovarian 90.6% | OVCAR-4 ovarian 120% | SK-OV-3 ovarian 108% | IGROV1 ovarian 93.5% | OVCAR-3 ovarian 103% | HS 578T breast 103% | NCI/ADR-RES ovarian 103% | T-47D breast 115% | MDA-MB-435 melanoma 99.1% | SW-620 colon 98.3% | MCF7 breast 91.4% | HCT-116 colon 104% | HCC-2998 colon 99.1% | KM12 colon 104%

Cc1ccc(NC(=O)N2CCCCC2)cc1[N+](=O)[O-]
inactive: SR leukemia 39.3% | RPMI-8226 leukemia 41.7% | OVCAR-8 ovarian 72.2% | OVCAR-5 ovarian 101% | OVCAR-4 ovarian 111% | SK-OV-3 ovarian 112% | IGROV1 ovarian 87.3% | OVCAR-3 ovarian 115% | HS 578T breast 54.8% | NCI/ADR-RES ovarian 95.4% | T-47D breast 121% | SW-620 colon 73.3% | MCF7 breast 92.9% | HCT-116 colon 94.7% | HCC-2998 colon 103%

CC(=O)OC/C=C(/C)C[P+](c1ccccc1)(c1ccccc1)c1ccccc1
inactive: SR leukemia 64.9% | OVCAR-8 ovarian 35% | OVCAR-5 ovarian 81.4% | OVCAR-4 ovarian 85.8% | SK-OV-3 ovarian 94.7% | IGROV1 ovarian 83.5% | OVCAR-3 ovarian 62.9% | HS 578T breast 87.9% | NCI/ADR-RES ovarian 90.3% | T-47D breast 14.4% | MDA-MB-435 melanoma 53.3% | SW-620 colon 53.6% | MCF7 breast 33.3% | HCT-116 colon 26% | HCC-2998 colon 80.4% | KM12 colon 33.3%
active: RPMI-8226 leukemia 0.0221%
